Reference: PubChem BioAssay (Tox21)
Results filed as inconclusive are left out. Active and inactive are the calls of the source. Unless noted, calls follow the shape of the full dose curve.

Key:
[1] = Nuclear factor erythroid 2-related factor 2/antioxidant responsive element (Nrf2/ARE) small molecule agonists: qHTS cell viability counter screen in human keratinocytes (AID 1919968; active = well fitted curve in the direction sought with a large enough effect in the repeat runs; an effect the other way counts as inactive or inconclusive; also: nearly all actives have a fitted effect of over 55% in size)
In short: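 Seed 1,500 KeratinoSens cells per well, then incubate 5 h at 37 C/5% CO2. Add compounds in DMSO and incubate 23 h. Add CellTiter-Fluor, wait 1 h and read fluorescence.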

[2] = Nuclear factor erythroid 2-related factor 2/antioxidant responsive element (Nrf2/ARE) small molecule agonists: luciferase reporter gene qHTS assay in human keratinocytes (AID 1919969); also: nearly all actives have a fitted effect of over 35% in size
[3] = target: Gonadotropin-releasing hormone receptor (Homo sapiens) (UniProt P30968); test: Human gonadotropin-releasing hormone receptor (GnRHR) small molecule agonists, calcium flux assay in GnRHR-HEK293 cells (AID 1920063); also: nearly all actives have a fitted effect of over 35% in size
In short: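 Cells: HEK293 stably expressing human GnRHR. Steps: overnight (18 h) culture, 1 h calcium dye loading at 37 C, compound addition, kinetic fluorescence read at 480/540 nm. Each compound tested at 15 concentrations in triplicate.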

[4] = target: KiSS-1 receptor (Homo sapiens) (UniProt Q969F8); test: Human kisspeptin (KISS1R) small molecule agonists, calcium flux assay in KISS1R-HEK293 cells (AID 1920064; active = well fitted curve in the direction sought with a large enough effect in the repeat runs; an effect the other way counts as inactive or inconclusive)
In short: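 Cells plated and incubated 18 h; dye added, 1 h at 37 C; compounds in DMSO pinned in; signal read at 480/540 nm every second for 3 min. Each compound tested at 15 concentrations in triplicate.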

[5] = G protein-coupled receptor (GPCR) small molecule agonists, calcium flux assay: HEK293 wild type cell line counter screen (AID 1920065)
In short: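 Counter-screen of the Tox21 10K library for non-specific calcium release: dye-loaded cells received compounds in DMSO and were monitored by kinetic fluorescence (480/540 nm, 3 min). Fifteen concentrations, run in triplicate.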

[6] = p53 small molecule agonists, cell-based qHTS assay with human liver microsomes (AID 1963577);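 also: p53 response element beta-lactamase reporter cells with liver microsomes plus NADPH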
In short: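 Steps: plate p53RE-bla cells, incubate 5 h at 37 C; add compound in DMSO; add microsomes (0.5 mg/mL final) and NADPH (0.5 mg/mL final); incubate 16 h at 37 C; add LiveBLAzer, 2 h RT; read fluorescence.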

[7] = p53 small molecule agonists, cell-based qHTS assay with rat liver microsomes (AID 1963578)
In short: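 Metabolic activation is supplied by rat liver microsomes with NADPH (each 0.5 mg/mL final). p53RE-bla cells incubate with compound 16 h at 37 C; reporter activity is measured by LiveBLAzer fluorescence.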

[8] = p53 small molecule agonists, cell-based qHTS assay with human liver microsomes: qHTS cell viability counter screen (AID 1963579); also: nearly all actives have a fitted effect of over 45% in size
In short: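 After the 460/530 nm beta-lactamase read, CellTiter-Glo was added to the same wells and luminescence measured after 30 min at room temperature, giving viability of p53RE-bla cells treated 16 h with compounds plus microsomes and NADPH.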

[9] = p53 small molecule agonists, cell-based qHTS assay with rat liver microsomes: qHTS cell viability counter screen (AID 1963580); also: nearly all actives have a fitted effect of over 45% in size
In short: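 Viability is assessed in parallel with the p53 reporter read: HCT-116 p53RE-bla cells receive compounds plus rat microsomes and NADPH (0.5 mg/mL final apiece), incubate 16 h at 37 C, and then CellTiter-Glo luminescence is recorded.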

[10] = p53 small molecule agonists, cell-based qHTS assay: qHTS cell viability counter screen (AID 1963581); also: nearly all actives have a fitted effect of over 45% in size
In short: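 Cells: HCT-116 with p53 response element-driven beta-lactamase. Treatment: 16 h, 37 C, compounds in DMSO. Read: CellTiter-Glo luminescence after 30 min RT.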

[11] = p53 small molecule agonists, cell-based qHTS assay (AID 1963582; active = well fitted activation curve with a large enough effect in the signal ratio in the repeat runs, not every such curve was filed as active; the % refers to the signal ratio)
In short: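 Quantitative HTS in p53RE-bla cells: after a 5 h settling period, compounds delivered in DMSO were left on cells for 16 h at 37 C, and reporter induction was measured as fluorescence following 2 h substrate loading.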

[12] = target: 5-hydroxytryptamine receptor 2A (Homo sapiens) (UniProt P28223); test: 5-hydroxytryptamine receptor 2A (HTR2A) small molecule antagonists, cell-based qHTS assay (AID 1963586); also: nearly all actives have a fitted effect of over 45% in size; also: potency is read from the fitted curve at half-maximal effect
In short: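 Antagonist-mode intracellular calcium assay: DOI (4 nM) added after 5 min compound pre-incubation at room temperature to dye-loaded HTR2A-CHO cells. Fluorescence followed for 3 min, sampled every second.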

[13] = target: 5-hydroxytryptamine receptor 2A (Homo sapiens) (UniProt P28223); test: 5-hydroxytryptamine receptor 2A (HTR2A) small molecule agonists, cell-based qHTS assay (AID 1963587); also: nearly all actives have a fitted effect of over 30% in size; also: potency is read from the fitted curve at half-maximal effect
In short: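 CHO cells stably expressing human HTR2A, plated 18 h, loaded with calcium dye 1 h at 37 C. Agonist mode: compounds added and intracellular calcium fluorescence recorded kinetically for 2 min at 1 sec intervals.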

[14] = target: Muscarinic acetylcholine receptor M1 (Homo sapiens) (UniProt P11229); test: Cholinergic receptor muscarinic 1 (CHRM1) small molecule antagonists, cell-based qHTS assay (AID 1963588); also: nearly all actives have a fitted effect of over 40% in size
In short: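 CHRM1-CHO calcium-flux assay, antagonist mode. Cells were seeded 18 h, dye-loaded 1 h at 37 C and given compound for 5 min at RT, then acetylcholine was added at 50nM. FDSS fluorescence was read 3 min; 15 concentrations, three runs.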

[15] = target: Muscarinic acetylcholine receptor M1 (Homo sapiens) (UniProt P11229); test: Cholinergic receptor muscarinic 1 (CHRM1) small molecule agonists, cell-based qHTS assay (AID 1963589); also: nearly all actives have a fitted effect of over 35% in size
In short: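 Agonist-mode qHTS in CHO cells stably carrying human muscarinic M1. Intracellular calcium is tracked by fluorescence every second after compound transfer; each compound runs at 15 concentrations in three independent runs.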

[16] = cAMP Responsive Elements (CRE) small molecule agonists, cell-based qHTS assay (AID 1963590)
In short: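 Agonist mode qHTS in CRE-bla HEK 293T cells: compounds dosed from DMSO for 3 h at 37 C/5% CO2, followed by LiveBLAzer B/G FRET substrate for 2 h at room temperature.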

[17] = cAMP Responsive Elements (CRE) small molecule antagonists, cell-based qHTS assay (AID 1963591; active = well fitted inhibition curve with a large enough effect in the signal ratio in the repeat runs, not every such curve was filed as active; the % refers to the signal ratio)
In short: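 Antagonist mode: test compounds are co-incubated with the adenylyl cyclase activator NKH477 (0.25 uM final) on CRE-bla HEK293T cells for 3 h at 37 °C, followed by LiveBLAzer substrate loading.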

[18] = target: Beta-2 adrenergic receptor (Homo sapiens) (UniProt P07550); test: Adrenergic beta2 receptor (ADRB2) small molecule antagonists, cell-based qHTS assay (AID 1963592); also: series mostly up to about 92 µM; nearly all actives have a fitted effect of over 50% in size
In short: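 Cells (CHO, stable ADRB2 overexpression) incubated 18-20hr at 37C; compounds added from DMSO; agonist mix (1nM isoproterenol, 100uM IBMX, 25uM Ro-20-1724) added; 0.5hr RT; d2-cAMP and anti-cAMP-cryptate added; 1hr RT; 665/615 nm read.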

[19] = target: D(2) dopamine receptor (Homo sapiens) (UniProt P14416); test: Dopamine D2 receptor (DRD2) small molecule agonists, cell-based qHTS assay (AID 1963594); also: nearly all actives have a fitted effect of over 35% in size
In short: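 HEK293 cells stably expressing human DRD2, pre-treated with PDE inhibitor Ro20-1724 (0.1 mM final) and compound 10 min at room temperature, then stimulated with NKH477 (200nM […]) for 30 min. cAMP read by HTRF (665/620 nm).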

[20] = target: D(2) dopamine receptor (Homo sapiens) (UniProt P14416); test: Dopamine D2 receptor (DRD2) small molecule antagonists, cell-based qHTS assay (AID 1963595; active = well fitted inhibition curve with a large enough effect in the signal ratio in the repeat runs, with a control signal flat; the % refers to the signal ratio)
In short: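 Stable D2 receptor HEK293 line, 24 h after seeding. Compound preincubated 10 min, then quinpirole (12 nM) with forskolin analogue NKH477 (200 nM), 30 min, room temperature. Detection by time-resolved FRET of cAMP.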
% is scaled to controls: 0 for no effect and ±100 for the full control effect.

Sequence of 5-hydroxytryptamine receptor 2A (Homo sapiens) (P28223 whole entry, looked up): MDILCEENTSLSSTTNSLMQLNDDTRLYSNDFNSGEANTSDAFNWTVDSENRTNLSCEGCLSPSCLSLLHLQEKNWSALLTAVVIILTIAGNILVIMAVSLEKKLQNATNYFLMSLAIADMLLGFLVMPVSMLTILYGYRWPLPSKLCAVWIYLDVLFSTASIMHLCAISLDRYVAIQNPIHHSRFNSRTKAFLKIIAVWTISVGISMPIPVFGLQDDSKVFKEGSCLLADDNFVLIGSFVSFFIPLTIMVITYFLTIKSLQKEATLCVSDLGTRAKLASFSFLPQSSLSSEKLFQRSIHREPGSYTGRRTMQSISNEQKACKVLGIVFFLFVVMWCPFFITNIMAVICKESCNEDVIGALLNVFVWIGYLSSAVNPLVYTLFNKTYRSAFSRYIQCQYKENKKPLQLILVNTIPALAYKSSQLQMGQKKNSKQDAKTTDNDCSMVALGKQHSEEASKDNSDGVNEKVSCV
Sequence of Muscarinic acetylcholine receptor M1 (Homo sapiens) (P11229 whole entry, looked up): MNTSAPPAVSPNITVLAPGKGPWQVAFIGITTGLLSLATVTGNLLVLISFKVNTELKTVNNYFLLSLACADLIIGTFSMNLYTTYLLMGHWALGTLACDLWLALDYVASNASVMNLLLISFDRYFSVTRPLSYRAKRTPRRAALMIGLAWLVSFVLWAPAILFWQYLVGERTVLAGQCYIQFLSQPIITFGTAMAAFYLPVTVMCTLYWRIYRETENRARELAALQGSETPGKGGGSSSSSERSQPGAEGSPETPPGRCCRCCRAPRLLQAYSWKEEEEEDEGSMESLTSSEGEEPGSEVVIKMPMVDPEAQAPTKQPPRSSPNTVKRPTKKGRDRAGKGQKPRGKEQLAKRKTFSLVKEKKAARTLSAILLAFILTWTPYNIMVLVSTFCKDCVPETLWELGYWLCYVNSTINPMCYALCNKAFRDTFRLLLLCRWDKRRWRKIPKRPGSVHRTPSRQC
Sequence of KiSS-1 receptor (Homo sapiens) (Q969F8 whole entry, looked up): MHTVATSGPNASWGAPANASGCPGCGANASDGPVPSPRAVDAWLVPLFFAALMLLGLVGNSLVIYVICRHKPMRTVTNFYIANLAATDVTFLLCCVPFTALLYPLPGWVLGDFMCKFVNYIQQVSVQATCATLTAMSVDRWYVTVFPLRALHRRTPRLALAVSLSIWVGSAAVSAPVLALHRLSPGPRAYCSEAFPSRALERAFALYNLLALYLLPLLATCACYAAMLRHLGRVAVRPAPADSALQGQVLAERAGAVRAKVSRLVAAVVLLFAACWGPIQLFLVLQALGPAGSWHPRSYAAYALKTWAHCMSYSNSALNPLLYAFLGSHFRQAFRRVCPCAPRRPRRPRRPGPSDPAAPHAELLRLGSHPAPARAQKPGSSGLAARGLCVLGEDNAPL
Sequence of Gonadotropin-releasing hormone receptor (Homo sapiens) (P30968 whole entry, looked up): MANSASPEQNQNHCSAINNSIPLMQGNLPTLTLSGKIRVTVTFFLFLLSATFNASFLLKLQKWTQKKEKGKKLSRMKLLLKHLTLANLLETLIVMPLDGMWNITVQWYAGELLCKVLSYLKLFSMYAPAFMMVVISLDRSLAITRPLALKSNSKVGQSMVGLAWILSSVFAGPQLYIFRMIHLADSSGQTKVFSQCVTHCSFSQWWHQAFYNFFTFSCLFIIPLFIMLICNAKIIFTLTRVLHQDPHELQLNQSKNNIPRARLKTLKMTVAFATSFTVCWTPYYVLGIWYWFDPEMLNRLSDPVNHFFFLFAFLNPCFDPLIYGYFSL
Sequence of D(2) dopamine receptor (Homo sapiens) (P14416 whole entry, looked up): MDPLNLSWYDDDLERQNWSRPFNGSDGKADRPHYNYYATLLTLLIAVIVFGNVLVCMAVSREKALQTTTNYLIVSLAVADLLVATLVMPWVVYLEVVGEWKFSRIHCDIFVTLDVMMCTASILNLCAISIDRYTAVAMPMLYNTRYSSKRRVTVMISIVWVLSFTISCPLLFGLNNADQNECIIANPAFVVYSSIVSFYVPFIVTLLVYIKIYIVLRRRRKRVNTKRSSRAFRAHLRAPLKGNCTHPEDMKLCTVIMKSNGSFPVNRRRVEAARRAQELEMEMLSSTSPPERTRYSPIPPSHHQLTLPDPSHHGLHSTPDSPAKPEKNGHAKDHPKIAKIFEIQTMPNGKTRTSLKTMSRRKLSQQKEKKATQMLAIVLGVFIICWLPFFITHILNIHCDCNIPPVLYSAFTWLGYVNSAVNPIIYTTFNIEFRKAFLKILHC
Sequence of Beta-2 adrenergic receptor (Homo sapiens) (P07550 whole entry, looked up): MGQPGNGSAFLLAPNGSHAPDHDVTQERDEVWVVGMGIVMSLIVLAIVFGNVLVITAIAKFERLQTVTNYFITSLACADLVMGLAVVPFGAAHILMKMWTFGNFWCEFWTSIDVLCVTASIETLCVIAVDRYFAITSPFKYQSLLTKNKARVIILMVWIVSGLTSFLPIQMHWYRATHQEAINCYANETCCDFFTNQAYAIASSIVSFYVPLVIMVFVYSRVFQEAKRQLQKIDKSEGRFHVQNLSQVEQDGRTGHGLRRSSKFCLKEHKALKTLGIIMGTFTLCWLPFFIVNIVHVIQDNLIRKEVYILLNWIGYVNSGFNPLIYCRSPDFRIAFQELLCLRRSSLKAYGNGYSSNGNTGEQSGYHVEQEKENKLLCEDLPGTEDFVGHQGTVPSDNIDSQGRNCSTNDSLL

N#CCCO
inactive: Potency [1] | Potency [2] | Potency [3] | Potency [4] | Potency [5] | Potency [6] | Potency [7] | Potency [8] | Potency [9] | Potency [10] | Potency [11] | Potency [12] | Potency [13] | Potency [14] | Potency [15] | Potency [16] | Potency [17] | Potency [18] | Potency [19]

BrC(Br)Br
inactive: Potency [1] | Potency [2] | Potency [3] | Potency [4] | Potency [5] | Potency [6] | Potency [7] | Potency [8] | Potency [9] | Potency [10] | Potency [11] | Potency [12] | Potency [13] | Potency [14] | Potency [15] | Potency [16] | Potency [17] | Potency [18] | Potency [19] | Potency [20]

CN(C)CCc1c[nH]c2cccc(OP(=O)(O)O)c12
active: Potency [12] 73.5 nM | Potency [13] 85.5 nM
inactive: Potency [1] | Potency [2] | Potency [3] | Potency [4] | Potency [5] | Potency [6] | Potency [7] | Potency [8] | Potency [9] | Potency [10] | Potency [11] | Potency [14] | Potency [15] | Potency [16] | Potency [17] | Potency [18] | Potency [19] | Potency [20]

CC(C)CON=O
inactive: Potency [1] | Potency [2] | Potency [3] | Potency [4] | Potency [5] | Potency [6] | Potency [7] | activity change, negative = cytotoxicity [8] -1.64% [at 13.5 µM] | Potency [9] | Potency [10] | Potency [11] | Potency [12] | Potency [13] | Potency [14] | Potency [15] | Potency [16] | Potency [17] | Potency [18] | Potency [19] | Potency [20]

OCCSSCCO
inactive: Potency [1] | Potency [2] | Potency [3] | Potency [4] | Potency [5] | Potency [6] | Potency [7] | Potency [8] | Potency [9] | Potency [10] | Potency [11] | Potency [12] | Potency [13] | Potency [14] | Potency [15] | Potency [16] | Potency [17] | Potency [18] | Potency [19] | Potency [20]

BrCc1ccc(Br)cc1
inactive: Potency [1] | Potency [2] | Potency [3] | Potency [4] | Potency [5] | Potency [6] | Potency [7] | Potency [8] | Potency [9] | Potency [10] | Potency [11] | Potency [12] | Potency [13] | Potency [14] | Potency [15] | Potency [16] | Potency [17] | Potency [18] | Potency [19] | Potency [20]

c1ccc(P(c2ccccc2)c2ccccc2)cc1
inactive: Potency [1] | Potency [2] | Potency [3] | Potency [4] | Potency [5] | Potency [6] | Potency [7] | Potency [8] | Potency [9] | Potency [10] | Potency [11] | Potency [12] | Potency [13] | Potency [14] | Potency [15] | Potency [16] | Potency [17] | Potency [18] | Potency [19] | Potency [20]

Cc1cc(Cl)ccc1O
inactive: Potency [1] | Potency [2] | Potency [3] | Potency [4] | Potency [5] | Potency [6] | Potency [7] | Potency [8] | Potency [9] | Potency [10] | Potency [11] | Potency [12] | Potency [13] | Potency [14] | Potency [15] | Potency [16] | Potency [17] | Potency [18] | Potency [19] | Potency [20]

O=[N+]([O-])c1cc(Cl)ccc1Cl
inactive: Potency [1] | Potency [2] | Potency [3] | Potency [4] | Potency [5] | Potency [6] | Potency [7] | Potency [8] | Potency [9] | Potency [10] | Potency [11] | Potency [12] | Potency [13] | Potency [14] | Potency [15] | Potency [16] | Potency [17] | Potency [18] | Potency [19] | Potency [20]

O=NN1CCCCCCC1
inactive: Potency [1] | Potency [2] | Potency [3] | Potency [4] | Potency [5] | Potency [6] | Potency [7] | Potency [8] | Potency [9] | Potency [10] | Potency [11] | Potency [12] | Potency [13] | Potency [14] | Potency [15] | Potency [16] | Potency [17] | Potency [18] | Potency [19] | Potency [20]

O=C(CCN1CC1)OCC(CO)(COC(=O)CCN1CC1)COC(=O)CCN1CC1
inactive: Potency [1] | Potency [2] | Potency [3] | Potency [4] | Potency [5] | Potency [6] | Potency [7] | Potency [8] | Potency [9] | Potency [10] | Potency [11] | Potency [12] | Potency [13] | Potency [14] | Potency [15] | Potency [16] | Potency [17] | Potency [18] | Potency [20]

CC1(C)CC(=O)CC(C)(C)N1[O]
inactive: Potency [1] | Potency [2] | Potency [3] | Potency [4] | Potency [5] | Potency [6] | Potency [7] | Potency [8] | Potency [9] | Potency [10] | Potency [11] | Potency [12] | Potency [13] | Potency [14] | Potency [15] | Potency [16] | Potency [17] | Potency [18] | Potency [19] | Potency [20]

CCCCOP(=O)(CCCC)OCCCC
inactive: Potency [1] | Potency [2] | Potency [3] | Potency [4] | Potency [5] | Potency [6] | Potency [7] | Potency [8] | Potency [9] | Potency [10] | Potency [11] | Potency [12] | Potency [14] | Potency [15] | Potency [16] | Potency [17] | Potency [18] | Potency [19] | Potency [20]
active: Potency [13] 19500 nM

CC1OC(C)OC(C)O1 (stereo not drawn)
inactive: Potency [1] | Potency [2] | Potency [3] | Potency [4] | Potency [5] | Potency [6] | Potency [7] | Potency [8] | Potency [9] | Potency [10] | Potency [11] | Potency [12] | Potency [13] | Potency [14] | Potency [15] | Potency [16] | Potency [17] | Potency [18] | Potency [19] | Potency [20]

CCCCOC(=O)c1ccccc1C(=O)OCCCC
inactive: Potency [1] | Potency [2] | Potency [3] | Potency [4] | Potency [5] | Potency [6] | Potency [7] | Potency [8] | Potency [9] | Potency [10] | Potency [11] | Potency [12] | Potency [13] | Potency [14] | Potency [15] | Potency [16] | Potency [17] | Potency [18] | Potency [19] | Potency [20]
